# Where “and” joins values, the source holds several entries; their conditions need not be identical. Equal values may be shown once. Inconclusive results are not listed. Calls of active or inactive are those of the source. Rule as the data show it, unless noted: active = inhibition above about 80%; inactive = the rest.
# Key:
# [1] = viability loss in pontine glioma line – cell-based, SU-DIPG-XXV, MIPE5.0, CellTiter-Glo, qHTS, dose response (AID 1347065; cut-off not given, nearly all actives have AC50 up to about 26 µM;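 also: cells exposed to compound for 48 hours before ATP readout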); conditions: CellTiter-Glo ATP luminescence
# [2] = growth inhibition of DIPG cells – cell-based, MIPE4.0 library, CellTiter-Glo luminescence, qHTS (AID 1347066; cut-off not given, nearly all actives have AC50 up to about 30 µM;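 also: cells exposed to compound for 48 hours before readout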); conditions: SU-DIPG-VI viability, CellTiter-Glo ATP luminescence
# [3] = JHH-DIPG-1 glioma cell viability, MIPE5.0 library, CellTiter-Glo luminescence, qHTS (AID 1347067; cut-off not given, nearly all actives have AC50 up to about 26 µM;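 also: cells exposed to compound for 48 hours before readout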); conditions: JHH-DIPG-1 glioma viability, CellTiter-Glo ATP luminescence
# [4] = growth inhibition of DIPG cells – cell-based, MIPE5.0 library, qHTS (AID 1347068; cut-off not given, nearly all actives have IC50 up to about 30 µM); conditions: SU-DIPG-XXV viability
# [5] = blockers of cellular phospholipid synthesis – cell-based, LOPAC library, screen 4, primary screen (AID 1347384; call rule not given here); conditions: animal cells, phospholipid biosynthesis inhibition screen; at 10 µM
# [6] = MELAS cybrid and Rieske KO viability enhancers – cell-based, MELAS cybrids, Rieske KO mouse fibroblasts, CellTiter-Glo, primary screen (AID 1508586;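 active = mean z-score across replicates of 1.96 or higher in either the MELAS or the Rieske mutant cell line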;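 also: z relative to plate mean and SD of compound and empty wells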); conditions: low glucose
# [7] = target: NAD(+) hydrolase SARM1 (Homo sapiens) (UniProt Q6SZW1); experiment: blocking NAD cleavage by SARM1 SAM-TIR – cell lysate, NAD-Glo luminescence (AID 1508614;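 active = compound whose remaining NAD level is above about 45 nM, limit read from the data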;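 also: higher remaining NAD means stronger inhibition of SARM1 NADase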); conditions: SAM-TIR HEK293T lysate NADase, at 1 µM, stronger effect = higher value
# [8] = target: Mitogen-activated protein kinase 7 (Homo sapiens) (UniProt Q13164); experiment: Gal4-ERK5 driven luciferase induction – cell-based, HTS, primary screen (AID 1508626;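 active = luciferase signal above three times the same-plate solvent-only control wells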;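 also: luciferase driven by Gal4-ERK5 fusion binding five Gal4 sites before minimal TATA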); conditions: HeLa Gal4-ERK5 transactivation, 18 h, at 5 µM, stronger effect = higher value
# [9] = galactose survival enhancers in mitochondrial complex I cybrids – cell-based, galactose medium, ATP luminescence, primary screen (AID 1645843;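 active = z-score of at least 1.8 in each of two replicates, scored against plate mean and spread of sample wells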;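 also: positive z means more ATP and so rescue of galactose-driven cybrid death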); conditions: complex I mutant cybrid cells, 72 h, stronger effect = higher value
# [10] = growth inhibition, single agent or in combination, cell-based, chromothripsis tumors, cisplatin or BGB combos (AID 1671449); conditions: LFS_MB_P medulloblastoma cells;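 also: cells exposed for 96 hours; 0% = vehicle DMSO and 100% = killing by high DMSO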
# [11] = growth inhibition, single agent and combos, cell-based, chromothripsis tumors, cisplatin or BGB combos (AID 1671450); conditions: HDN33 neuroblastoma cells, stronger effect = higher value;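 also: cells exposed to compound for four days; 0% = vehicle DMSO and 100% = cell killing by high DMSO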
# [12] = growth inhibition, single agents and combos, ICB984, cell-based, cisplatin or BGB combos, synergistic combos for chromothripsis tumors (AID 1671451; call rule not given here;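 also: cells exposed for 96 hours before readout; 0% = vehicle DMSO and 100% = killing by high DMSO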); conditions: ICB984 medulloblastoma cells, drug combinations, stronger effect = higher value
# [13] = growth inhibition, single agents and combos, LFS_MB_1R, cell-based, cisplatin or BGB combos, synergistic combos for chromothripsis tumors (AID 1671452); conditions: LFS_MB_1R medulloblastoma cells, stronger effect = higher value;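 also: cells exposed for 96 hours before readout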
# [14] = growth inhibition, single agents and combos, HTB85, cell-based, BGB or cisplatin IC20 combos, synergistic combos for chromothripsis tumors (AID 1671453); conditions: HTB85 osteosarcoma cells, drug combinations, stronger effect = higher value;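 also: cells exposed for 96 hours before readout; 0% = vehicle DMSO and 100% = high DMSO killing control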
# [15] = growth inhibition, single agents and combos, CRL2098, cell-based, BGB or cisplatin IC20 combos, synergistic combos for chromothripsis tumors (AID 1671454); conditions: CRL2098 osteosarcoma cells, drug combinations, stronger effect = higher value;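 also: cells exposed for 96 h before readout; 0% = vehicle DMSO and 100% = killing by high DMSO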
# [16] = growth inhibition, single agents and combos, HD-MB03, cell-based, BGB or cisplatin IC20 combos, synergistic combos for chromothripsis tumors (AID 1671455; in the data active = inhibition above about 83%;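 also: 0% = vehicle DMSO and 100% = high DMSO as cytotoxic control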); conditions: HD-MB03 medulloblastoma cells, stronger effect = higher value
# [17] = MELAS cybrid survival, CellTiter-Glo 48 h, stronger effect = higher value
# [18] = Rieske KO mouse fibroblast survival, CellTiter-Glo 72 h
# [19] = measured here: combination with BGB IC40, at 0.05 µM
# Mitogen-activated protein kinase 7 (Homo sapiens), sequence (Q13164 whole entry, looked up, the tested form may be a part): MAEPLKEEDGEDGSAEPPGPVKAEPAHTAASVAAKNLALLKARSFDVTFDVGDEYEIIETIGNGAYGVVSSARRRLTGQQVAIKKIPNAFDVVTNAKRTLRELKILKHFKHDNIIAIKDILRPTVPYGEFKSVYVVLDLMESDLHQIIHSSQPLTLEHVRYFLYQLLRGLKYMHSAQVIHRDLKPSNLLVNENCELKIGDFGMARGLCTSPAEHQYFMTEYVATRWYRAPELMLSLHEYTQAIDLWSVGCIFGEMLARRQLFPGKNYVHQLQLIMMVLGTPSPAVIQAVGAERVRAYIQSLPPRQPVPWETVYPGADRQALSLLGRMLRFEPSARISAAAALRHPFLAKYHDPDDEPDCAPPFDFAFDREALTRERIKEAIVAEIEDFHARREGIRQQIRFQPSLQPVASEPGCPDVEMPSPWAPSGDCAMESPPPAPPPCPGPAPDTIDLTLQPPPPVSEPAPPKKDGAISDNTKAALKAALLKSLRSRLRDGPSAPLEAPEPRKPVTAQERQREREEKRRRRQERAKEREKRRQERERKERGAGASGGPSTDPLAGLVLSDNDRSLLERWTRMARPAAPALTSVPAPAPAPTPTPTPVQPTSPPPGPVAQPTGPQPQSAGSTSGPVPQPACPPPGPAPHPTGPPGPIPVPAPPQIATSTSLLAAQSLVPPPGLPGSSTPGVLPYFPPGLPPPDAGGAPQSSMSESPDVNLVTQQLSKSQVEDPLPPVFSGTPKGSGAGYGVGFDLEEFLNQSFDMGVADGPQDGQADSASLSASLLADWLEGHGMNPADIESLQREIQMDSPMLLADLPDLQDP
# NAD(+) hydrolase SARM1 (Homo sapiens), sequence (Q6SZW1 whole entry, looked up, the tested form may be a part): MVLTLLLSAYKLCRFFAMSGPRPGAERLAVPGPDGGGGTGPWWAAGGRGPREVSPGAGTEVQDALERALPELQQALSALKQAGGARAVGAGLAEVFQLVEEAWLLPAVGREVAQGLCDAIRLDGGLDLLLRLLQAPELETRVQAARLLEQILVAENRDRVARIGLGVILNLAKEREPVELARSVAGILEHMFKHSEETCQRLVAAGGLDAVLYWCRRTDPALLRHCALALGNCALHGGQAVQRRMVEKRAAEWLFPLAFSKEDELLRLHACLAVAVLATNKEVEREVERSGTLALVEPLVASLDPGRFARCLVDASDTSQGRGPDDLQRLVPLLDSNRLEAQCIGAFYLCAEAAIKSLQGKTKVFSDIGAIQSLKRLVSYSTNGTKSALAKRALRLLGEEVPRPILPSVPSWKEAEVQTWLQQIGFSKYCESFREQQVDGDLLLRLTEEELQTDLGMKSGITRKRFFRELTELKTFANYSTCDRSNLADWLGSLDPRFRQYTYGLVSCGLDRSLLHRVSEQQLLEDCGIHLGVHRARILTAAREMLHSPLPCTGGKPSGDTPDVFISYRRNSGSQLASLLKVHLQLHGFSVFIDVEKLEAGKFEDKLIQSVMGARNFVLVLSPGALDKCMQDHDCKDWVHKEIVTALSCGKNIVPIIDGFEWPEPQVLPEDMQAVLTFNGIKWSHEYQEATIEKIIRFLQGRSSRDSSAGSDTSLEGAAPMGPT
smiles,measurement,setting,value
Cc1cc(C(C)(C)C)c(O)c(C)c1CC1=NCCN1,outcome,[1],inactive
same,outcome,[2],inactive
same,outcome,[3],inactive
same,outcome,[4],inactive
same,outcome,[5],inactive
same,z-score,[6]; [17],-0.371 (inactive) and 0.43 (inactive) and 0.93 (inactive)
same,z-score,[6]; [18],0.698 and 0.504 and 0.891
same,remaining NAD,[7],10 nM (inactive)
same,luciferase signal,[8],28 AU (inactive)
same,z-score,[9],0.16 (inactive) and -0.235 (inactive) and 0.51 (inactive)
CCn1cc(C(=O)O)c(=O)c2cc(F)c(N3CCNC(C)C3)c(F)c21 (stereo unspecified),outcome,[1],inactive
same,outcome,[2],inactive
same,outcome,[3],inactive
same,outcome,[4],inactive
same,outcome,[5],inactive
same,z-score,[6]; [17],-0.544 (inactive) and -0.435 (inactive)
same,z-score,[6]; [18],0.167 and 0.141
same,remaining NAD,[7],10 nM (inactive)
same,luciferase signal,[8],36 AU (inactive)
same,z-score,[9],0.475 (inactive) and -0.065 (inactive)
same,inhibition,"[10]; at 0.5 µM, stronger effect = higher value",-15.3% (inactive) and -10.6% (inactive)
same,inhibition,"[10]; measured here: combination with BGB IC20, at 0.005 µM",-5.89% and -31.7%
same,inhibition,"[10]; measured here: combination with BGB IC40, at 0.005 µM",-27.7% and -17%
same,inhibition,[10]; [19],-32.7% and -10.2%
same,inhibition,"[10]; measured here: combination with cisplatin, at 0.5 µM, stronger effect = higher value",-27.9% and -16%
same,inhibition,"[10]; measured here: combination with cisplatin, at 5 µM, stronger effect = higher value",-19.1% and -19.2%
same,inhibition,"[11]; BGB combo, at 5 µM",-42.8% and -11.5%
same,inhibition,[11]; at 0.5 µM,-39.6% (inactive) and -19.9% (inactive)
same,inhibition,"[11]; cisplatin combo, at 5 µM",-22.1% and -6.52%
same,inhibition,"[11]; measured here: with BGB IC20 combination, at 0.5 µM",-33.5% and -33.9%
same,inhibition,"[11]; measured here: with cisplatin IC20 combination, at 0.5 µM",-40.2% and -6.39%
same,inhibition,"[11]; single agent, at 5 µM",-51.7% and -21.7%
same,inhibition,"[12]; BGB IC20 combo, at 0.005 µM",-2.68% and 6.83%
same,inhibition,"[12]; BGB IC40 combo, at 0.005 µM",-5.47% and -12.9%
same,inhibition,"[12]; BGB IC40 combo, at 0.05 µM",-30.9% and -16.1%
same,inhibition,[12]; at 0.5 µM,-32.8% (inactive) and -22.8% (inactive)
same,inhibition,"[12]; cisplatin combo, at 0.05 µM",-34.5% and -19.4%
same,inhibition,"[12]; cisplatin combo, at 0.5 µM",-41.4% and -25.5%
same,inhibition,"[12]; cisplatin combo, at 5 µM",-38.8% and -8.31%
same,inhibition,"[12]; measured here: 5 uM single agent, at 5 µM",-28.6% and -13.7%
same,inhibition,[13]; at 0.5 µM,-35.3% (inactive) and -9.61% (inactive)
same,inhibition,[13]; [19],-24.9% and -19.8%
same,inhibition,"[13]; measured here: combination with cisplatin, at 0.5 µM",-39.3% and -32.8%
same,inhibition,"[13]; measured here: combination with cisplatin, at 5 µM",-53.1% and -17.8%
same,inhibition,[14]; at 0.5 µM,-42.2% (inactive) and 22% (inactive)
same,inhibition,"[14]; measured here: with BGB IC20, at 0.5 µM",-50.9% and 58.5%
same,inhibition,"[14]; measured here: with BGB IC20, at 5 µM",-41.8% and 56%
same,inhibition,"[14]; measured here: with cisplatin IC20, at 0.5 µM",-43.1% and 12.8%
same,inhibition,"[14]; measured here: with cisplatin IC20, at 5 µM",-15.2% and -22.2%
same,inhibition,"[14]; single agent, at 5 µM",-37.9% and -11.7%
same,inhibition,[15]; at 0.5 µM,-101% (inactive) and -12.1% (inactive)
same,inhibition,"[15]; measured here: combination with BGB at IC20, at 0.5 µM",-94% and -48.1%
same,inhibition,"[15]; measured here: combination with cisplatin at IC20, at 0.5 µM",-123% and -10.4%
same,inhibition,[16]; at 0.5 µM,-11.4% (inactive) and -9.63% (inactive)
same,inhibition,"[16]; measured here: combo with BGB at IC20, at 0.5 µM",-10.9% and -2.68%
same,inhibition,"[16]; measured here: combo with cisplatin at IC20, at 0.5 µM",-12.2% and -16.4%
CCN1CCCC1CNC(=O)c1cc(S(=O)(=O)CC)c(N)cc1OC (stereo unspecified),outcome,[1],inactive
same,outcome,[2],inactive
same,outcome,[3],inactive
same,outcome,[4],inactive
same,outcome,[5],inactive
same,z-score,[6]; [17],-0.415 (inactive) and 0.449 (inactive)
same,z-score,[6]; [18],0.177 and 0.21
same,remaining NAD,[7],10 nM (inactive)
same,z-score,[9],0.105 (inactive) and 0.58 (inactive) and -0.055 (inactive)
COC(=O)[C@@H]1[C@H]2C[C@H]3c4[nH]c5ccccc5c4CCN3C[C@@H]2CC[C@@H]1O,outcome,[1],inactive
same,outcome,[2],inactive
same,outcome,[3],inactive
same,outcome,[4],inactive
same,outcome,[5],inactive
same,z-score,[6]; [17],0.194 (inactive) and -0.872 (inactive)
same,z-score,[6]; [18],0.2 and -0.116
same,remaining NAD,[7],10 nM (inactive)
same,luciferase signal,[8],44 AU (inactive)
same,z-score,[9],0.525 (inactive) and 0.82 (inactive)
CC(C)NCC(O)COc1ccc(CCOCC2CC2)cc1 (stereo unspecified),outcome,[1],inactive
same,outcome,[2],inactive
same,outcome,[3],inactive
same,outcome,[4],inactive
same,outcome,[5],inactive
same,remaining NAD,[7],10 nM (inactive)
